# Laboratory results published in PubChem BioAssay.
# Inconclusive results are not listed. Calls of active or inactive are those of the source.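 The calls were made as follows, unless noted: active = normalized viability below 100% at a tested concentration; inactive = the rest.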
# Tests used:
# [1] = viability loss in pontine glioma line – cell-based, SU-DIPG-XVII, MIPE5.0, CellTiter-Glo, qHTS, dose response (AID 1347060; cut-off not given, nearly all actives have AC50 up to about 26 µM;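 as to AC50: cells exposed to compound for 48 hours before viability readout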); details: CellTiter-Glo ATP luminescence
# [2] = viability loss in pontine glioma line – cell-based, JHH-DIPG-1, MIPE4.0, CellTiter-Glo, qHTS, dose response (AID 1347062; cut-off not given, nearly all actives have AC50 up to about 27 µM;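 as to AC50: cells exposed to compound for two days before readout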); details: JHH-DIPG-1 viability, CellTiter-Glo ATP luminescence
# [3] = viability loss in pontine glioma line – cell-based, SU-DIPG-XIII, MIPE5.0, CellTiter-Glo, qHTS, dose response (AID 1347064; cut-off not given, nearly all actives have AC50 up to about 23 µM;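 as to AC50: cells exposed to compound for 48 hours before the viability read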); details: CellTiter-Glo ATP luminescence
# [4] = viability loss in pontine glioma line – cell-based, SU-DIPG-XXV, MIPE5.0, CellTiter-Glo, qHTS, dose response (AID 1347065; cut-off not given, nearly all actives have AC50 up to about 26 µM;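 also: cells exposed to compound for 48 hours before ATP readout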); details: CellTiter-Glo ATP luminescence
# [5] = growth inhibition of DIPG cells – cell-based, MIPE4.0 library, CellTiter-Glo luminescence, qHTS (AID 1347066; cut-off not given, nearly all actives have AC50 up to about 30 µM;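 also: cells exposed to compound for 48 hours before readout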); details: SU-DIPG-VI viability, CellTiter-Glo ATP luminescence
# [6] = JHH-DIPG-1 glioma cell viability, MIPE5.0 library, CellTiter-Glo luminescence, qHTS (AID 1347067; cut-off not given, nearly all actives have AC50 up to about 26 µM;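 also: cells exposed to compound for 48 hours before readout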); details: JHH-DIPG-1 glioma viability, CellTiter-Glo ATP luminescence
# [7] = growth inhibition of DIPG cells – cell-based, MIPE5.0 library, qHTS (AID 1347068; cut-off not given, nearly all actives have IC50 up to about 30 µM;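 as to IC50: cells exposed to compound for 48 hours before viability readout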); details: SU-DIPG-XXV viability
# [8] = viability loss with induced miR-34 in A549 – imaging, A549 dox-inducible miR-34, nuclei and caspase counts, primary screen (AID 1347080;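 active = compounds whose cell count with miR-34 switched on is under 0.7 times the count with it off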); details: A549 miR-34 inducible, Hoechst nuclei count, 48 h
# [9] = MELAS cybrid and Rieske KO viability enhancers – cell-based, MELAS cybrids, Rieske KO mouse fibroblasts, CellTiter-Glo, primary screen (AID 1508586;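 active = mean z-score across replicates of 1.96 or higher in either the MELAS or the Rieske mutant cell line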;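 also: z relative to plate mean and SD of compound and empty wells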); details: low glucose
# [10] = drug combination growth inhibition, ovarian cancer – cell-based, oncology-focused library, rucaparib conditional, profiling panel (AID 1508598); details: patient-derived ovarian cancer cells, CellTiter-Glo viability, 144 h, stronger effect = lower value
# [11] = compounds altering HSF1 focus formation in cells – imaging, Selleck Cancer Library (AID 1347162; in the data active = plate-normalised HSF1 focus index below about 0.46); details: human cells, HSF1 nuclear foci imaging, at 10 µM; SSMD: measured here: HSF1 foci SSMD mean; cell count: measured here: cell number; plate-normalised HSF1 focus index: stronger effect = lower value
# [12] = stronger effect = lower value, cell number ratio, induced over uninduced
# [13] = measured here: relative caspase fold change +Dox/-Dox
# [14] = measured here: total cells with miR-34 induction, stronger effect = lower value
# [15] = measured here: total cells without miR-34 induction
# [16] = MELAS cybrid survival, CellTiter-Glo 48 h, stronger effect = higher value
# [17] = Rieske KO mouse fibroblast survival, CellTiter-Glo 72 h
# [18] = at 0.000305 µM, OCI-C5x cells, with rucaparib 10 µM, 100% = cells with rucaparib alone
# [19] = at 0.000305 µM, OCI-C5x cells, without rucaparib
# [20] = at 0.000305 µM, OCI-P5x cells, with rucaparib 20 µM, 100% = cells with rucaparib alone
# [21] = at 0.000305 µM, OCI-P5x cells, without rucaparib
# [22] = at 0.00122 µM, OCI-C5x cells, with rucaparib 10 µM, 100% = cells with rucaparib alone
# [23] = at 0.00122 µM, OCI-C5x cells, without rucaparib
# [24] = at 0.00122 µM, OCI-P5x cells, with rucaparib 20 µM, 100% = cells with rucaparib alone
# [25] = at 0.00122 µM, OCI-P5x cells, without rucaparib
# [26] = at 0.00488 µM, OCI-C5x cells, with rucaparib 10 µM, 100% = cells with rucaparib alone
# [27] = at 0.00488 µM, OCI-C5x cells, without rucaparib
# [28] = at 0.00488 µM, OCI-P5x cells, with rucaparib 20 µM, 100% = cells with rucaparib alone
# [29] = at 0.00488 µM, OCI-P5x cells, without rucaparib
# [30] = at 0.0195 µM, OCI-C5x cells, with rucaparib 10 µM, 100% = cells with rucaparib alone
# [31] = at 0.0195 µM, OCI-C5x cells, without rucaparib
# [32] = at 0.0195 µM, OCI-P5x cells, with rucaparib 20 µM, 100% = cells with rucaparib alone
# [33] = at 0.0195 µM, OCI-P5x cells, without rucaparib
# [34] = at 0.0781 µM, OCI-C5x cells, with rucaparib 10 µM, 100% = cells with rucaparib alone
# [35] = at 0.0781 µM, OCI-C5x cells, without rucaparib
# [36] = at 0.0781 µM, OCI-P5x cells, with rucaparib 20 µM, 100% = cells with rucaparib alone
# [37] = at 0.0781 µM, OCI-P5x cells, without rucaparib
# [38] = at 0.313 µM, OCI-C5x cells, with rucaparib 10 µM, 100% = cells with rucaparib alone
# [39] = at 0.313 µM, OCI-C5x cells, without rucaparib
# [40] = at 0.313 µM, OCI-P5x cells, with rucaparib 20 µM, 100% = cells with rucaparib alone
# [41] = at 0.313 µM, OCI-P5x cells, without rucaparib
# [42] = at 1.25 µM, OCI-C5x cells, with rucaparib 10 µM, 100% = cells with rucaparib alone
# [43] = at 1.25 µM, OCI-C5x cells, without rucaparib
# [44] = at 1.25 µM, OCI-P5x cells, with rucaparib 20 µM, 100% = cells with rucaparib alone
# [45] = at 1.25 µM, OCI-P5x cells, without rucaparib
# [46] = at 5 µM, OCI-C5x cells, with rucaparib 10 µM, 100% = cells with rucaparib alone
# [47] = at 5 µM, OCI-C5x cells, without rucaparib
# [48] = at 5 µM, OCI-P5x cells, with rucaparib 20 µM, 100% = cells with rucaparib alone
# [49] = at 5 µM, OCI-P5x cells, without rucaparib
compound,measurement,setting,value
O=S(=O)(O)c1ccc2cc(N=Nc3cc(S(=O)(=O)O)c4cccnc4c3O)ccc2c1,outcome,[1],inactive
same,outcome,[2],inactive
same,outcome,[3],inactive
same,outcome,[4],inactive
same,outcome,[5],inactive
same,outcome,[6],inactive
same,outcome,[7],inactive
Cc1ccc(S(=O)(=O)Nc2nc3ccccc3nc2Nc2ccc3nsnc3c2)cc1,outcome,[1],inactive
same,AC50,[2],512 nM (active)
same,outcome,[3],inactive
same,outcome,[6],inactive
same,outcome,[7],inactive
same,fold change,[8]; [12],0.883 (inactive)
same,fold change,[8]; [13],1.38
same,cell count,[8]; [14],3480
same,cell count,[8]; [15],3940
same,z-score,[9]; [16],-0.561 (inactive)
same,z-score,[9]; [17],0.136
same,viability,[10]; [18],107% (inactive)
same,viability,[10]; [19],120% (inactive)
same,viability,[10]; [20],124% (inactive)
same,viability,[10]; [21],116% (inactive)
same,viability,[10]; [22],122% (inactive)
same,viability,[10]; [23],132% (inactive)
same,viability,[10]; [24],131% (inactive)
same,viability,[10]; [25],117% (inactive)
same,viability,[10]; [26],112% (inactive)
same,viability,[10]; [27],130% (inactive)
same,viability,[10]; [28],125% (inactive)
same,viability,[10]; [29],115% (inactive)
same,viability,[10]; [30],123% (inactive)
same,viability,[10]; [31],132% (inactive)
same,viability,[10]; [32],120% (inactive)
same,viability,[10]; [33],108% (inactive)
same,viability,[10]; [34],122% (inactive)
same,viability,[10]; [35],124% (inactive)
same,viability,[10]; [36],125% (inactive)
same,viability,[10]; [37],110% (inactive)
same,viability,[10]; [38],112% (inactive)
same,viability,[10]; [39],74.9% (active)
same,viability,[10]; [40],117% (inactive)
same,viability,[10]; [41],106% (inactive)
same,viability,[10]; [42],115% (inactive)
same,viability,[10]; [43],121% (inactive)
same,viability,[10]; [44],110% (inactive)
same,viability,[10]; [45],105% (inactive)
same,viability,[10]; [46],107% (inactive)
same,viability,[10]; [47],117% (inactive)
same,viability,[10]; [48],95.1% (active)
same,viability,[10]; [49],102% (inactive)
COc1cc(Nc2ncc3c(n2)-c2ccc(Cl)cc2C(c2c(F)cccc2OC)=NC3)ccc1C(=O)O,AC50,[1],148 nM (active)
same,outcome,[2],inactive
same,AC50,[3],8330 nM (active)
same,AC50,[4],93.4 nM (active)
same,AC50,[6],8330 nM (active)
same,IC50,[7],3720 nM (active)
same,fold change,[8]; [12],1.23 (inactive)
same,fold change,[8]; [13],1.04
same,cell count,[8]; [14],1850
same,cell count,[8]; [15],1510
same,SSMD,[11],2.08
same,cell count,[11],6720
same,plate-normalised HSF1 focus index,[11],1.13 (inactive)
same,z-score,[9]; [16],-0.56 (inactive)
same,z-score,[9]; [17],0.925
same,viability,[10]; [18],94.6% (active)
same,viability,[10]; [19],108% (inactive)
same,viability,[10]; [20],113% (inactive)
same,viability,[10]; [21],109% (inactive)
same,viability,[10]; [22],112% (inactive)
same,viability,[10]; [23],101% (inactive)
same,viability,[10]; [24],110% (inactive)
same,viability,[10]; [25],106% (inactive)
same,viability,[10]; [26],107% (inactive)
same,viability,[10]; [27],98.7% (active)
same,viability,[10]; [28],110% (inactive)
same,viability,[10]; [29],106% (inactive)
same,viability,[10]; [30],94.4% (active)
same,viability,[10]; [31],103% (inactive)
same,viability,[10]; [32],106% (inactive)
same,viability,[10]; [33],99.3% (active)
same,viability,[10]; [34],75.5% (active)
same,viability,[10]; [35],70.5% (active)
same,viability,[10]; [36],91.7% (active)
same,viability,[10]; [37],70.7% (active)
same,viability,[10]; [38],74.5% (active)
same,viability,[10]; [39],82.5% (active)
same,viability,[10]; [40],87.4% (active)
same,viability,[10]; [41],63.8% (active)
same,viability,[10]; [42],76.8% (active)
same,viability,[10]; [43],77% (active)
same,viability,[10]; [44],82.8% (active)
same,viability,[10]; [45],56.7% (active)
same,viability,[10]; [46],42.9% (active)
same,viability,[10]; [47],34.9% (active)
same,viability,[10]; [48],78.6% (active)
same,viability,[10]; [49],39% (active)
